From PubChem BioAssay AID720697 (Broad Institute, 2013)
Entries with a potency or affinity are not part of this list. Results filed as inconclusive are left out. The source made the active and inactive calls.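 The calls were made as follows: active = signal loss with fitted half-maximal concentration at or below twice the top valid tested dose in every test run; inconclusive = runs disagree, flat 30 to 70% signal loss, or poor fit; inactive = all runs flat, opposite direction, or potency beyond limit.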

Assay: HEK293T cytotoxicity, dose response, cytotoxicity control for miR-122 modulator project, cell-based, inhibitor set, cherry-pick, set 2 (AID 720697);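 also: 0% = median of neutral control wells and -100% = MG132 positive control wells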
Settings: HEK293T viability, CellTiter-Glo luminescence, 48 h; series mostly up to 26 µM; activity change, negative = cytotoxicity: at the top concentration

Row | SMILES | activity change, negative = cytotoxicity
1 | CN1C(=O)c2cc(NC(=O)Cc3ccccc3)ccc2OC[C@H]2O[C@H](CC(=O)O)CC[C@H]21 | 90.5% (inactive)
2 | O=C(Nc1ccccc1)N1C[C@@H]2[C@H](c3ccccc31)[C@H](CO)N2C(=O)c1ccncc1 | 88.5% [at 23.5 µM] (inactive)
3 | CN1C(=O)c2cc(NC(=O)Nc3cccc(Cl)c3)ccc2OC[C@H]2O[C@@H](CC(=O)NCCc3ccncc3)CC[C@H]21 | 50.4% [at 23.5 µM] (inactive)
4 | CC(C)C(=O)Nc1ccc2c(c1)C(=O)N(C)[C@@H]1CC[C@H](CC(=O)NCC3CC3)O[C@H]1CO2 | 7.63% [at 23.5 µM] (inactive)
5 | OC(c1cc(C(F)(F)F)nc2c(Cl)cc(Cl)cc12)C1CCCCN1 (stereo not given) | -42.2% (inactive)
